Source: the supplement of paper PMC12494721
Structures can show the parent of a compound that is named as a salt.

How the values were obtained:
Details in all cases: incubation time: 27 h, anaerobic, 37 °C;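 for the amine columns active = adjusted P below 0.05 in both replicates with a change the same way and a mean fold change under 0.8 or over 1.25; inactive = the rest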
[1] = tested on: Clostridium sporogenes DSM 1664; assay: growth (OD595) fold change vs plate DMSO controls (fold change (ratio)); higher = more growth
Procedure, shortened: (§1)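 Growth is expressed as the fold change relative to the median of the DMSO control wells on each plate. Cultures in mGAM were grown anaerobically in 96-well plates for 27 h at 37 °C, shaken, and read at 595 nm. Readings were blank-subtracted, corrected for compound background with 20 µM compound solutions in water, and converted to OD with a calibration factor of 5. Fold changes above 1.5 were set to NA, and each value is the mean of 2 biological replicates.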

Escherichia coli IAI1 [2] = assay: as above
Procedure, shortened: as §1

[3] = tested on: Klebsiella aerogenes DSM 30053; assay: as above
Procedure, shortened: as §1

[4] = tested on: Ruminococcus gnavus DSM 108212; assay: as above
Procedure, shortened: as §1

[5] = tested on: Klebsiella aerogenes DSM 30053; assay: fold change of Histamine concentration vs plate DMSO controls (fold change (ratio)); higher = more amine produced, active = hit call of the paper (significant change in both replicates, either direction)
Procedure, shortened: (§2)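 Extracts of whole anaerobic mGAM cultures were analysed for amines by LC–triple-quadrupole MS with dynamic MRM and external calibration curves, with drift corrected within batch. Four gut strains were grown at 37 °C for 27 h in 80 µL wells with compounds at 20 µM final, sweeteners at 50 µM final. Each value expresses fold change over plate DMSO controls. The average of 2 biological replicates is shown.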

[6] = tested on: Clostridium sporogenes DSM 1664; assay: fold change of Tryptamine concentration vs plate DMSO controls (fold change (ratio)); higher = more amine produced, active = hit call of the paper (significant change in both replicates, either direction)
Procedure, shortened: as §2

[7] = tested on: Ruminococcus gnavus DSM 108212; assay: as above
Procedure, shortened: as §2

Escherichia coli IAI1 [8] = assay: fold change of Putrescine concentration vs plate DMSO controls (fold change (ratio)); higher = more amine produced, active = hit call of the paper (significant change in both replicates, either direction)
Procedure, shortened: as §2

[9] = tested on: Klebsiella aerogenes DSM 30053; assay: as above
Procedure, shortened: as §2

Escherichia coli IAI1 [10] = assay: fold change of Cadaverine concentration vs plate DMSO controls (fold change (ratio)); higher = more amine produced, active = hit call of the paper (significant change in both replicates, either direction)
Procedure, shortened: as §2

[11] = tested on: Klebsiella aerogenes DSM 30053; assay: as above
Procedure, shortened: as §2

[12] = tested on: Ruminococcus gnavus DSM 108212; assay: fold change of 2-Phenylethylamine concentration vs plate DMSO controls (fold change (ratio)); higher = more amine produced, active = hit call of the paper (significant change in both replicates, either direction)
Procedure, shortened: as §2

Compound | growth [1] | growth (Escherichia coli IAI1 [2]) | growth [3] | growth [4] | fold change of Histamine concentration [5] | fold change of Tryptamine concentration [6] | fold change of Tryptamine concentration [7] | fold change of Putrescine concentration (Escherichia coli IAI1 [8]) | fold change of Putrescine concentration [9] | fold change of Cadaverine concentration (Escherichia coli IAI1 [10]) | fold change of Cadaverine concentration [11] | fold change of 2-Phenylethylamine concentration [12]
Cc1onc(-c2c(F)cccc2Cl)c1C(=O)N[C@@H]1C(=O)N2[C@@H]1SC(C)(C)[C@@H]2C(=O)O [Flucloxacillin sodium] (20 µM) | 0 | 1.02 | 0.993 | 0 | 0.99 (inactive) | 0.0254 (active) | 0.0375 (active) | 1.01 (inactive) | 1.02 (inactive) | 1.07 (inactive) | 1.02 (inactive) | 0.0397 (active)
COc1ccc2c(c1)c(CC(=O)OC/C=C(\C)CC/C=C(\C)CCC=C(C)C)c(C)n2C(=O)c1ccc(Cl)cc1 [Indometacin farnesil] (20 µM) | 1.02 | 1.04 | 1.06 | 1.16 | 0.986 (inactive) | 0.94 (inactive) | 1.03 (inactive) | 1.03 (inactive) | 1.01 (inactive) | 1.04 (inactive) | 0.984 (inactive) | 1.06 (inactive)
CC1(C)S[C@@H]2[C@H](NC(=O)C(c3ccccc3)S(=O)(=O)O)C(=O)N2[C@H]1C(=O)O (stereo partly specified) [Sulbenicillin sodium salt] (20 µM) | 0 | 0.378 | 0.634 | 0 | 1.18 (inactive) | 0.0125 (active) | 0.086 (active) | 1.84 (inactive) | 0.969 (inactive) | 1.87 (active) | 1.08 (inactive) | 0.0641 (active)
CCCc1nc(C)c2c(=O)nc(-c3cc(S(=O)(=O)N4CCN(CC)CC4)ccc3OCC)[nH]n12 [Vardenafil] (20 µM) | 1.15 | 0.975 | 1.01 | 1.27 | 1.03 (inactive) | 0.992 (inactive) | 1.05 (inactive) | 1.01 (inactive) | 1.01 (inactive) | 1.02 (inactive) | 1.01 (inactive) | 1.07 (inactive)
COc1ccc(NS(=O)(=O)c2ccc(N)cc2)nn1 [Sulfamethoxypyridazine] (20 µM) | 0.883 | 1.01 | 0.983 | 1.01 | 1.06 (inactive) | 1.03 (inactive) | 1.17 (inactive) | 1.02 (inactive) | 1.03 (inactive) | 1.07 (inactive) | 1.1 (inactive) | 1.44 (inactive)
O=c1[nH]cc(F)c(=O)[nH]1 [5-fluorouracil] (20 µM) | 1.2 | 0.87 | 0.897 | 1.21 | 0.728 (inactive) | 0.767 (inactive) | 0.917 (inactive) | 0.626 (inactive) | 0.961 (inactive) | 0.945 (inactive) | 0.979 (inactive) | 0.918 (inactive)
CCn1cc(C(=O)O)c(=O)c2ccc(C)nc21 [Nalidixic acid sodium salt] (20 µM) | 1.09 | 0.265 | 0.814 | 1.13 | 1.43 (inactive) | 0.991 (inactive) | 1.02 (inactive) | 0.671 (inactive) | 1.05 (inactive) | 1.69 (inactive) | 0.966 (inactive) | 1.07 (inactive)
COc1nc(C)nc(Cl)c1NC1=NCCN1 [Moxonidine] (20 µM) | 1.05 | 0.991 | 0.981 | 1.01 | 1.07 (inactive) | 1 (inactive) | 1.04 (inactive) | 1 (inactive) | 1.01 (inactive) | 1.01 (inactive) | 0.991 (inactive) | 1.07 (inactive)
CCCCOc1cc(C(=O)NCCN(CC)CC)c2ccccc2n1 [Dibucaine] (20 µM) | 1.14 | 1.01 | 1.06 | 1.02 | 0.93 (inactive) | 1.02 (inactive) | 1 (inactive) | 0.927 (inactive) | 0.955 (inactive) | 0.961 (inactive) | 1.03 (inactive) | 1.03 (inactive)
CCCCC1(COC(=O)CCC(=O)O)C(=O)N(c2ccccc2)N(c2ccccc2)C1=O [Suxibuzone] (20 µM) | 0.913 | 1.04 | 1.06 | 1.12 | 0.877 (inactive) | 1.07 (inactive) | 0.929 (inactive) | 0.993 (inactive) | 0.987 (inactive) | 0.957 (inactive) | 1 (inactive) | 0.906 (inactive)
CCC[C@@H]1C[C@@H](C(=O)N[C@@H]([C@H]2O[C@H](SC)[C@H](O)[C@@H](O)[C@H]2O)[C@@H](C)O)N(C)C1 [Lincomycin hydrochloride] (20 µM) | 0.767 | 0.925 | 0.981 | 0.121 | 0.952 (inactive) | 0.761 (active) | 0.129 (active) | 0.531 (inactive) | 0.682 (active) | 0.967 (inactive) | 1.02 (inactive) | 0.117 (active)
CC1c2cccc(O)c2C(O)=C2C(=O)C3(O)C(O)=C(C(N)=O)C(=O)C(N(C)C)C3C(O)C21 (stereo unspecified) [Doxycycline hydrochloride] (20 µM) | 0.0027 | 0.0209 | 0.241 | 0.613 | 0.459 (inactive) | 0.0313 (active) | 0.225 (active) | 0.219 (active) | 0.659 (active) | 0.412 (active) | 0.724 (active) | 0.288 (active)
CC(=O)O[C@]1(C(C)=O)CC[C@H]2[C@@H]3C=C(C)C4=CC(=O)CC[C@@H]4[C@H]3CC[C@@]21C [Nomegestrol acetate] (20 µM) | 1.01 | 1.05 | 1.05 | 1.25 | 0.943 (inactive) | 1.01 (inactive) | 1.03 (inactive) | 1.03 (inactive) | 1 (inactive) | 0.946 (inactive) | 1.03 (inactive) | 1.02 (inactive)
